Screening results: PubChem BioAssay, National Center for Advancing Translational Sciences (NCATS)
Most compounds without a hit are left out; they make up all but 3.6% or so of the library.
aSyn rescue: qHTS of alpha-syn Inhibitors. hit rate 0.14% among 370,000. AID 652106, 2013. Yeast expressing alpha-synuclein, growth rescue, BacTiter-Glo, 24 h. Potency, µM (series often up to 46.1 µM), for the others: at the highest dose growth rescue (activation), hits mostly activators; further: % of control where 0% means no effect; nearly all actives have a fitted effect of over 65% in size
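Rescue of yeast growth: cells expressing toxic alpha-synuclein, induced in galactose at OD600 0.02, incubated with compound 24 h at 30 C. ATP luminescence quantified growth; inhibitors of toxicity appear as activators.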
ClpP mod: qHTS Assay for Activators of ClpP. ATP-dependent Clp protease proteolytic subunit (Bacillus subtilis (strain 168)), P80244. purified B. subtilis ClpP, FRET peptide cleavage, 20 min. Potency, µM (highest dose often 57.5 µM), inactives show top-dose activity change, negative = active. hit rate 1.9% among 340,000. AID 651965, 2013; active means well fitted falling curve with a large enough effect; inconclusive means small, poorly fitted or top-dose-only effect; inactive means no such curve, though single readings can be large or run the other way; further: the source files actives as falling curves though it sought activators and does not explain the sign; nearly all actives have a fitted effect of over 65% in size
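Purified B. subtilis ClpP, 10 microg/mL final in Tris/HCl pH8 with KCl, BSA, glycerol and Tween-20, cleaved an Abz/nitrotyrosine-quenched decapeptide. Fluorescence (ex 320, em 430) was read at 0 and 20 min at room temperature. Delta was normalized to 5.8 microM ADEP and DMSO/no-enzyme controls.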
FUS suppressor: qHTS for Suppressors of FUS Proteinopathy: Primary screen using FUS-linked yeast assay. Potency, µM (series often up to 76.6 µM), actives largely listed as activators. hit rate 0.24% among 390,000. S. cerevisiae FUS-expressing, growth rescue, OD600, 24 h;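 further: plate controls were DMSO vehicle for no effect and reference control for full effect; nearly all actives have a fitted effect of over 55% in size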
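Cultures pregrown in 2.5% raffinose medium are shifted to minimal medium containing 2% galactose to express toxic FUS. Compounds are tested at several concentrations. After 24hr at 30C, growth is quantified at 600 nm absorbance.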
Abeta yeast res: qHTS for compounds that reverse cellular toxicity of Amyloid beta (A-beta) peptide in yeast: Primary Screen; Potency, µM (top dose mostly 46.1 µM), hits mostly activators; yeast expressing A-beta42, growth rescue, OD600, 48 h; response scale: 0% DMSO, 100% iron-clioquinol control; hit rate 0.063% among 410,000; further: nearly all actives have a fitted effect of over 55% in size
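Yeast growth medium received pinned compounds, then yeast cells expressing toxic A-beta were added; plates incubated at 30 C for 48 hr. Growth read as absorbance at 600 nm, normalized to DMSO and equimolar FeCl3 plus clioquinol controls.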
Mm-Cpn inhibitor: Inhibitors of TCP-1 ring complex (TRiC) of Methanococcus maripaludis (MmCpn): qHTS; Chaperonin Mm-Cpn (Methanococcus maripaludis); purified Mm-Cpn ATPase, ADP Transcreener TR-FRET; Potency, µM (doses to about 76.9 µM), for inactives: at the highest dose activity, negative = inhibition, hits mostly inhibitors; hit rate 0.031% among 330,000; AID 504842, 2011; further: on the % scale 0 is the no-effect control and ±100 the full control effect; nearly all actives have a fitted effect of over 80% in size
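Measured: ADP formation by purified Mm-CPN. Conditions: 25 nM protein, 10 uM ATP, Tris pH 7.4 with Mg2+, K+ and DTT, 37°C for 30 min. Detection: Transcreener HTRF after 30 min at room temperature.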
TDP-43 yeast inh: qHTS of TDP-43 Inhibitors; TDP-43 expressing yeast growth rescue, BacTiter-Glo, 24 h; Potency, µM (highest dose often 46.1 µM), without a hit: top-dose growth rescue (activation), hits mostly activators; hit rate 1.8% among 410,000; AID 652104, 2013; further: % of control where 0% means no effect; nearly all actives have a fitted effect of over 50% in size
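Yeast cells expressing TDP-43 under galactose induction are exposed to compounds for 24 hr at 30 deg C. BacTiter-Glo luminescence measures growth, so protective compounds score as activators.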
* marks the source's active call; other numbers are inactive results; i = inactive; ? = inconclusive; . = not tested or not shown; [ ] = dose if it differs, or a comment. Unless noted, the call rests on the fitted dose curve; in most records, active means well fitted curve in the direction sought with a large enough effect; inconclusive means small, poorly fitted or top-dose-only effect, or another doubt; inactive means no such curve, though single readings can be large; an effect the other way counts as inactive or inconclusive. Potency means the concentration at half of the fitted maximal effect.

SMILES | aSyn rescue | ClpP mod | FUS suppressor | Abeta yeast res | Mm-Cpn inhibitor | TDP-43 yeast inh
CC(=O)c1cccc(-c2ccnc3c2CC(C(=O)Nc2ccc(Cl)c(C(F)(F)F)c2)O3)c1 (stereo not drawn) | 22.6% | -0.2% | i | i | . | 15.8µM*
COC(=O)[C@]1(Cc2ccccc2)N[C@H](c2ccc(-c3cccc(Cl)c3)c(OC)c2)[C@@H]2C(=O)N(C)C(=O)[C@@H]21 | 3.2% | 4.3% | 14.1µM* | i | . | 15.4%
O=C(CSc1nc2c([nH]c3ccccc32)c(=O)n1-c1ccc(F)cc1)NCC1CCCO1 (stereo not drawn) | . | 22.4µM* | i | i | . | 10.0%
Cc1ccnc(Nc2nc(-c3ccc(O)c(O)c3)cs2)c1 | -14.4% | . | ? | i | 2.9% | .
COc1ccc(S(=O)(=O)N2CCCCCC2)cc1C(=O)Nc1cc(C)ccn1 | 0.9% | -7.4% | i | i | 3.4% | ?
O=c1[nH]c(=O)n(C2CCCCC2)c(O)c1C1=Nc2ccccc2SC(c2ccc(Cl)cc2)C1 (stereo not drawn) | . | -6.7% | i | i | . | 20.4%
COc1cc2c(cc1OC)-c1cc(N3CCCCCC3)nc(=O)n1CC2 | -1.5% | 25.1µM* | i | i | -0.4% | -12.9%
N#Cc1nc(-c2ccccc2Cl)oc1N1CCOCC1 | -4.7% | 8.91µM* | ? | i | -1.3% | ?
COc1cccc(NC(=O)Cn2nc(C)c3c(C)n(-c4ccccc4)nc3c2=O)c1 | . | -0.9% | i | i | . | -2.2%
CCOc1ccc2nc(NC3=NC(C)(C)C=C(C)N3)nc(C)c2c1 | 2.3% | -4.1% | i | i | -1.5% | -2.6%
CCOC(=O)c1c(C=O)c(C)n(Cc2ccc(Cl)cc2)c1C | 8.6% | -6.1% | i | i | 0.3% | 35.5µM*
O=c1[nH]cnc2nc(-c3ccccc3)c(-c3ccccc3)nc12 | 0.8% | 28.2µM* | i | i | -2.6% | 11.4%
Cc1ccc(OCc2nc(C#N)c(NCc3ccc4c(c3)OCO4)o2)cc1 | 6.6% | 2.3% | i | i | -0.4% | 11.2µM*
COC(=O)C1=CN(CC2CCCO2)C=C(C(=O)OC)C1c1cc(OC)c(OC)c(OC)c1 (stereo not drawn) | . | 25.1µM* | i | i | . | -10.3%
O=C(c1ccccc1)c1coc2c1C(=O)c1ccccc1C2=O | -28.2% | . | i | i | -0.7% | ?
Cc1cc(N2CCN(C)CC2)nc2ccc(NC(=O)Nc3ccccc3Br)cc12 | . | 4.0% | i | i | . | 19.1%
COc1cccc(/C=N/c2oc(-c3ccccc3)cc2C#N)c1O | 14.3% | 60.0% | i | i | -5.7% | 12.6µM*
Cc1nc(SCC(=O)Nc2ccccc2C(F)(F)F)c(C#N)c(C)c1CC(=O)c1ccc(Br)cc1 | . | . | . | . | -16.4% | .
CCCNC(=O)CN1C(=O)c2cccnc2Sc2ccccc21 | . | -4.1% | i | i | . | 15.0%
CC1CCN(C(=O)CSc2nc(-c3ccc(C(C)C)cc3)no2)CC1 | . | -1.8% | i | i | . | 17.8µM*
Cc1cccc(NC(=O)c2cc3c([nH]c2=O)CC(c2ccccc2)CC3=O)c1 (stereo not drawn) | . | -0.6% | i | i | . | -2.4%
